# Results taken from publication PMC11062922 (Nature Chemical Biology, 2023).
# Read-outs that look alike come from different tables or passages of the source.
# What was measured:
# Design in all cases: species or system human, MV4-11 + K-562 + COLO205 + SK-N-BE2 + OVCAR-8
# CIT = details: compound concentrations:0.3nM, 1nM, 3nM, 10nM, 30nM, 100nM, 300nM, 1000nM,R2:0.97918771846363795,slope:1.88206182244377,EC50 Standard Error, by the legend:Standard error of the EC50 estimation as provided by the drc package.
# MOB1A = details: compound concentrations:0.3nM, 1nM, 3nM, 10nM, 30nM, 100nM, 300nM, 1000nM,R2:0.920591021551731,slope:1.01230388230399,EC50 Standard Error, by the legend:Standard error of the EC50 estimation as provided by the drc package.
# PKN2 = details: compound concentrations:0.3nM, 1nM, 3nM, 10nM, 30nM, 100nM, 300nM, 1000nM,R2:0.99284498309618197,slope:1.0925759067996901,EC50 Standard Error, by the legend:Standard error of the EC50 estimation as provided by the drc package.
# PRKACA = details: compound concentrations:0.3nM, 1nM, 3nM, 10nM, 30nM, 100nM, 300nM, 1000nM,R2:0.96854382612038603,slope:0.55494475064464099,EC50 Standard Error, by the legend:Standard error of the EC50 estimation as provided by the drc package.
# PRKACB = details: compound concentrations:0.3nM, 1nM, 3nM, 10nM, 30nM, 100nM, 300nM, 1000nM,R2:0.87991730549407599,slope:0.899687988537484,EC50 Standard Error, by the legend:Standard error of the EC50 estimation as provided by the drc package.
# PRKCB = details: compound concentrations:0.3nM, 1nM, 3nM, 10nM, 30nM, 100nM, 300nM, 1000nM,R2:0.978843793099339,slope:1.0046603573044399,EC50 Standard Error, by the legend:Standard error of the EC50 estimation as provided by the drc package.
# PRKCD = details: compound concentrations:0.3nM, 1nM, 3nM, 10nM, 30nM, 100nM, 300nM, 1000nM,R2:0.97536342523711195,slope:1.1087330186118201,EC50 Standard Error, by the legend:Standard error of the EC50 estimation as provided by the drc package.
# PRKCQ = details: compound concentrations:0.3nM, 1nM, 3nM, 10nM, 30nM, 100nM, 300nM, 1000nM,R2:0.97430848163672201,slope:0.92336588926382501,EC50 Standard Error, by the legend:Standard error of the EC50 estimation as provided by the drc package.
# SPR [1] = details: read-out: apparent Kd, n = 1
# CSNK1D = details: compound concentrations:0.3nM, 1nM, 3nM, 10nM, 30nM, 100nM, 300nM, 1000nM,R2:0.90408083948088502,slope:1.4813297755061099,EC50 Standard Error, by the legend:Standard error of the EC50 estimation as provided by the drc package.
# CSNK1E = details: compound concentrations:0.3nM, 1nM, 3nM, 10nM, 30nM, 100nM, 300nM, 1000nM,R2:0.89444069129231096,slope:0.86279178326481998,EC50 Standard Error, by the legend:Standard error of the EC50 estimation as provided by the drc package.
# MAPK14 = details: compound concentrations:0.3nM, 1nM, 3nM, 10nM, 30nM, 100nM, 300nM, 1000nM,R2:0.95433345689641902,slope:0.62517275376181303,EC50 Standard Error, by the legend:Standard error of the EC50 estimation as provided by the drc package.
# MAPKAPK2 = details: compound concentrations:0.3nM, 1nM, 3nM, 10nM, 30nM, 100nM, 300nM, 1000nM,R2:0.91890870064253904,slope:1.05096662120135,EC50 Standard Error, by the legend:Standard error of the EC50 estimation as provided by the drc package.
# RIPK2 = details: compound concentrations:0.3nM, 1nM, 3nM, 10nM, 30nM, 100nM, 300nM, 1000nM,R2:0.98843771673654501,slope:0.97698272947785902,EC50 Standard Error, by the legend:Standard error of the EC50 estimation as provided by the drc package.
# RIPK3 = details: compound concentrations:0.3nM, 1nM, 3nM, 10nM, 30nM, 100nM, 300nM, 1000nM,R2:0.88646274803772895,slope:5.0878054739021197,EC50 Standard Error, by the legend:Standard error of the EC50 estimation as provided by the drc package.
# SPR [2] = details: compound concentrations:0.3nM, 1nM, 3nM, 10nM, 30nM, 100nM, 300nM, 1000nM,R2:0.99512909296274499,slope:1.24359258072984,EC50 Standard Error, by the legend:Standard error of the EC50 estimation as provided by the drc package.
# TGFBR2 = details: compound concentrations:0.3nM, 1nM, 3nM, 10nM, 30nM, 100nM, 300nM, 1000nM,R2:0.95772159417417102,slope:0.90025260883160396,EC50 Standard Error, by the legend:Standard error of the EC50 estimation as provided by the drc package.
# PRKD1 = details: read-out: apparent Kd, n = 1
# PYGL = details: read-out: apparent Kd, compound concentrations: 100 nM and 1000 nM (sheet 'Samples'), n = 1
# ZAK = details: read-out: apparent Kd, compound concentrations: 100 nM and 1000 nM (sheet 'Samples'), n = 1
# [3] = compound concentrations:100 nM and 1000 nM (sheet 'Samples')
# 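For EC50 in this document: competition pulldown with Kinobeads ε in cell lysates, inhibitor preincubated 45 min at 4 °C, bound kinases quantified by LC–MS/MS against DMSO control.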
# 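For Kd in this document: competition pulldown with Kinobeads ε in cell lysates, inhibitor preincubated 45 min at 4 °C, bound kinases quantified by LC–MS/MS against DMSO control.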
smiles,measurement,setting,value
CCn1c(-c2nonc2N)nc2c(C#CC(C)(C)O)nc(OCCN)cc21.CCn1c(-c2nonc2N)nc2c(C#CC(C)(C)O)nc(OCCN)cc21.Cl.Cl [GSK902056A],EC50,CIT,279 nM
same,Kd,CIT; read-out: apparent Kd,279 nM
same,EC50,MOB1A,223 nM
same,Kd,MOB1A; read-out: apparent Kd,223 nM
same,EC50,PKN2,401 nM
same,Kd,PKN2; read-out: apparent Kd,401 nM
same,EC50,PRKACA,230 nM
same,Kd,PRKACA; read-out: apparent Kd,212 nM
same,EC50,PRKACB,145 nM
same,Kd,PRKACB; read-out: apparent Kd,145 nM
same,EC50,PRKCB,410 nM
same,Kd,PRKCB; read-out: apparent Kd,401 nM
same,EC50,PRKCD,124 nM
same,Kd,PRKCD; read-out: apparent Kd,124 nM
same,EC50,PRKCQ,58.7 nM
same,Kd,PRKCQ; read-out: apparent Kd,58.7 nM
Cl.NCc1ccc(-c2nc(-c3ccc(Cl)c(O)c3)c(-c3ccncc3)[nH]2)cc1 [SB-476429-A],potency estimated from few doses,SPR [1]; [3],32.3 nM
same,EC50,CSNK1D,300 nM
same,Kd,CSNK1D; read-out: apparent Kd,300 nM
same,EC50,CSNK1E,642 nM
same,Kd,CSNK1E; read-out: apparent Kd,642 nM
same,EC50,MAPK14,174 nM
same,Kd,MAPK14; read-out: apparent Kd,174 nM
same,EC50,MAPKAPK2,174 nM
same,Kd,MAPKAPK2; read-out: apparent Kd,174 nM
same,EC50,RIPK2,55.9 nM
same,Kd,RIPK2; read-out: apparent Kd,28.8 nM
same,EC50,RIPK3,296 nM
same,Kd,RIPK3; read-out: apparent Kd,289 nM
same,EC50,SPR [2],32.8 nM
same,Kd,SPR [2]; read-out: apparent Kd,32.8 nM
same,EC50,TGFBR2,871 nM
same,Kd,TGFBR2; read-out: apparent Kd,767 nM
CCn1c(-c2nonc2N)nc2c(-c3ccccc3)ncc(OCCCN)c21.CCn1c(-c2nonc2N)nc2c(-c3ccccc3)ncc(OCCCN)c21.O=C(O)C(F)(F)F.O=C(O)C(F)(F)F [GSK260205A],potency estimated from few doses,"PRKD1; compound concentrations: 100 nM and 1000 nM (sheet 'Samples'), CATDS: 2.9847294929188299E-2",1340 nM
Cn1ncc2c(N)ncnc21 [SKF-18267],potency estimated from few doses,PYGL; CATDS: 4.6532954394714601E-3,943 nM
same,potency estimated from few doses,"SPR [1]; compound concentrations: 100 nM and 1000 nM (sheet 'Samples'), CATDS: 4.8201807384516803E-3",876 nM
same,potency estimated from few doses,ZAK; CATDS: 4.0930423662174304E-3,1260 nM
O=C1NC(=O)C(N2CCc3ccccc32)=C1c1ccccc1Cl [SB-373598],potency estimated from few doses,PRKD1; [3],1580 nM
CCn1c(-c2cccnc2O)nc2cnccc21 [SB-736715],potency estimated from few doses,PYGL; CATDS: 1.35129561389799E-2,1630 nM
CC(C)N1CC(=O)N(C)c2cnc(Nc3cccc(S(=O)(=O)CCN4CCOCC4)c3)nc21 [BI00009348],potency estimated from few doses,ZAK; CATDS: 5.0114665499168799E-2,1820 nM
